This passage reports outcome results from PubChem BioAssay AID2283364 (EPA ToxCast).

Inconclusive results are not listed. Activity calls are given as the source filed them. The calls were made as follows: active = hit-call score of the fitted dose curve at least 0.9, where 1 is the maximum; inconclusive = response in the unintended direction; inactive = score below 0.9.

Sequence of human FK-506 Binding Protein (FKBP12), FKBP1A (gene 2280) (P62942 whole entry, looked up): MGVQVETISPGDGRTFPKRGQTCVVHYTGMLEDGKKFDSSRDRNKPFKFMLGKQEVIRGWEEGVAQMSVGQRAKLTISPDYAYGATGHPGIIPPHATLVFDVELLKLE

This test deals with human FK-506 Binding Protein (FKBP12), FKBP1A (gene 2280) (UniProt P62942). Nature of the test: NVS_OR_hFKBP12: NovaScreen (NVS) Nuclear Receptor Binding Assay for human FK-506 Binding Protein (FKBP12). How it is done:
NVS_OR_hFKBP12 is a biochemical, single-readout assay that uses extracted gene-proteins from E. coli in a cell-free assay. Measurements were taken 0.75 hour after chemical dosing in a 48-well plate.NVS_OR_hFKBP12 is one of one assay component(s) measured or calculated from the NVS_OR_hFKBP12 assay. It is designed to make measurements of radioligand binding, a form of binding reporter, as detected with scintillation counting signals by Filter-based radiodetection technology.Data from the assay component NVS_OR_hFKBP12 was analyzed into 1 assay endpoint. This assay endpoint, NVS_OR_hFKBP12, was analyzed in the positive analysis fitting direction relative to DMSO as the negative control and baseline of activity. Using a type of binding reporter, loss-of-signal activity can be used to understand changes in the binding as they relate to the gene FKBP1A. Furthermore, this assay endpoint can be referred to as a primary readout, because the performed assay has only produced 1 assay endpoint. To generalize the intended target to other relatable targets, this assay endpoint is annotated to the misc protein intended target family, where the subfamily is chaperone.
Binding assays used specific radioligands (tritiated, iodinated) with non-radioactive competitive displacement ligands in agonist or antagonist protocols (as indicated) and various reference compounds and inhibitors to titrate specific binding to receptors and transporters. Most enzyme assays (CYPs, kinases, phosphatases, proteases, HDACs) used recombinant protein and specific substrates (fluorescence mostly, some colorimetric and radioactive) and inhibitors, followed by a biochemical separation of substrate and product. All assays for the biochemical HTS were initially run in duplicate at a single concentration (10 uM for CYP450 assays and 25 uM for all others). Assay-chemical combinations meeting a pre-defined threshold (e.g., 30% inhibition and other criteria defined below) were then run in singleton concentration-response format with maximum concentration of 20 uM for CYPs and 50 uM for all others. Each assay was run with positive and negative controls, and concurrent controls on every plate. The follow-up (secondary) screen tested active chemical-pairs in concentration series, as well as a few additional assays not tested in the primary screen, some selected negative inactives, and several cases re-run in the concentration series for confirmatory purposes.
Turning to `CO/N=C(/C1=NOCCO1)c1ccccc1Oc1ncnc(Oc2ccccc2Cl)c1F`, the result was inactive. The value for `O=C(O)c1nc(Cl)ccc1Cl` was “inactive”; that for `c1ccc(-c2ccccc2)cc1` was “inactive”; that for `CNC(=O)Oc1ccccc1OC(C)C` was “inactive”. The value for `CC[C@H](C)[C@H]1O[C@]2(C=C[C@@H]1C)C[C@@H]1C[C@@H](C/C=C(\C)[C@@H](O[C@H]3C[C@H](OC)[C@@H](O[C@H]4C[C@H](OC)[C@@H](O)[C@H](C)O4)[C@H](C)O3)[C@@H](C)/C=C/C=C3\CO[C@@H]4[C@H](O)C(C)=C[C@@H](C(=O)O1)[C@]34O)O2` (tested in a mixture with another compound) was “inactive”. With `Cc1ccn2nc(S(=O)(=O)Nc3c(F)cccc3F)nc2n1` the entry was “inactive”; with `Cc1cc(C)nc(NC(=O)NS(=O)(=O)c2ccccc2C(=O)OC2COC2)n1`, “inactive”; with `COP(=S)(OC)SCn1nnc2ccccc2c1=O`, “inactive”. Consider `COC(=O)C=C(C)OP(=O)(OC)OC`, for which the call was inactive.
